Screening results deposited in PubChem by several laboratories.
Most compounds without a hit are left out; they make up all but 27% or so of the library.
CYP2C9 act: CYP2C9 (human) activation; P11712; recombinant CYP2C9, luciferin-H conversion, luminescence; hits give high values; factor 1 = untreated enzyme, 0 = blocked; activation factor at 5 µM; 1.4% of 96,000 active; AID 1024;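 active = activation factor of 2 or more for CYP2C9 at a 5 µM dose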;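 also: 0 = sulfaphenazole-blocked wells and 1 = vehicle-only wells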
CYP2C9 inhib: inhibitors of human CYP2C9; P11712; CYP2C9 Supersomes, luciferin-H conversion, luminescence; inhibition, % at 5 µM; 20% of 96,000 active;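 active = blocking of liver enzyme CYP2C9 beyond about 50% at 5 µM, limit read from the data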
CYP2C19 act: cytochrome P450 2C19 (human) activation; P33261; recombinant CYP2C19, luciferin-H EGE luminescence; hits give high values; 0 = fully inhibited enzyme, 1 = untreated enzyme; activation factor at 5 µM; 96,000 tested, under 10 active;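 active = activation factor of at least 2 at 5 µM in the primary screen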;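 also: 0 = wells with 2.5 mM tranylcypromine and 1 = vehicle-only wells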
Cav3 T inh: human Cav3.2 channel inhibition, primary screen | 4% of 100,000 active | O95180 | Cav3.2-expressing cells, Fluo-4 calcium fluorescence FDSS; hits give low values | B-score at 10 µM;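 active = single-dose well whose peak fluorescence ratio is a statistical outlier from its plate by either plate-standardised score or position-corrected B-score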
CYP2C19 inh: blocks human cytochrome P450 2C19 | P33261 | CYP2C19 Supersomes, luciferin-H EGE luminescence, 30 min | inhibition, % at 5 µM | 21% of 96,000 active | AID 778;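 active = CYP2C19 inhibition above a set limit at 5 µM in the primary screen, cut at about 50% in these data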;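 also: plate controls were negative control wells for no effect and 2.5 mM tranylcypromine positive control for full effect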
* hit, by the source's call.

Results for CS(=O)(=O)N(CC(=O)N1CCc2ccccc2C1)Cc1ccccc1 ?
CYP2C9 act: 0.2; CYP2C9 inhib: 80*; CYP2C19 act: 0.1; CYP2C19 inh: 86*

How did CCN(CC)c1ccc(NC(=O)c2cccc(F)c2)c(C)c1 do in these assays?
CYP2C9 act: 1.9; CYP2C9 inhib: -92; CYP2C19 act: 1; Cav3 T inh: -0.012; CYP2C19 inh: 4

How did O=C(O)CCCC(=O)Nc1ccc(C(=O)NCc2cccnc2)cc1 do in these assays?
CYP2C9 act: 1.1; CYP2C9 inhib: -7; CYP2C19 act: 1; Cav3 T inh: 1; CYP2C19 inh: 2

What do the screens show for `CC1(C)CCCN(C(=O)c2coc(=O)c(Br)c2)C1`?
CYP2C9 act: 0.9; CYP2C9 inhib: 13; CYP2C19 act: 0.9; Cav3 T inh: 0.53; CYP2C19 inh: 12

What do the screens show for `CCN1C(=O)N(c2cccc3ccccc23)C(C)=CC1(C)C`?
CYP2C9 act: 0.9; CYP2C9 inhib: 7; CYP2C19 act: 0.8; Cav3 T inh: -5.7*; CYP2C19 inh: 20

What do the screens show for `Cc1cc(NCCCN2CCOCC2)n2c(nc3ccccc32)c1C#N`?
CYP2C9 act: 0.6; CYP2C9 inhib: 40; CYP2C19 act: 0.5; Cav3 T inh: 1.7; CYP2C19 inh: 51*

How did Cc1ccccc1NC(=O)CSc1nnc(-c2ccoc2C)n1CCc1ccccc1 do in these assays?
CYP2C9 act: 0.7; CYP2C9 inhib: 26; CYP2C19 act: 0.6; Cav3 T inh: -2.5; CYP2C19 inh: 40

How did Cc1oc(-c2ccc(Cl)cc2)nc1CN1CCC(C(=O)N2CCc3ccccc3C2)CC1 do in these assays?
CYP2C9 act: 0.8; CYP2C9 inhib: 15; CYP2C19 act: 0.1; CYP2C19 inh: 90*

What do the screens show for `CCCCC(c1nnnn1CC1CCCO1)N1CCN(c2cc(Cl)ccc2C)CC1` (stereo not given)?
CYP2C9 act: 0.1; CYP2C9 inhib: 90*; CYP2C19 act: 0; Cav3 T inh: -5.3*; CYP2C19 inh: 96*

What do the screens show for `O=C(CC(SCc1ccco1)c1ccc(O)cc1)c1cccs1` (stereo not given)?
CYP2C9 act: 0; CYP2C9 inhib: 98*; CYP2C19 act: 0.2; Cav3 T inh: -4.5*; CYP2C19 inh: 79*

Results for CCOC(=O)C(NC(=O)Nc1ccc(F)cc1)(OCC)C(F)(F)F (stereo not given) ?
CYP2C9 act: 0.8; CYP2C9 inhib: 19; CYP2C19 act: 0.5; Cav3 T inh: -0.24; CYP2C19 inh: 50*

What do the screens show for `COC(=O)c1sccc1NC(=O)CN1CCN(c2ccc(F)cc2)CC1`?
CYP2C9 act: 0.5; CYP2C9 inhib: 54*; CYP2C19 act: 0.6; Cav3 T inh: -1.9; CYP2C19 inh: 39

Results for Cc1ccc2nc(Nc3nc(-c4ccccc4)cc(=O)[nH]3)nc(C)c2c1 ?
CYP2C9 act: 0.5; CYP2C9 inhib: 55*; CYP2C19 act: 0.7; Cav3 T inh: 2.2; CYP2C19 inh: 26

What do the screens show for `Cn1nnc2c(sc3nc(N4CCOCC4)c4c(c32)CCCC4)c1=O`?
CYP2C9 act: 0.8; CYP2C9 inhib: 24; CYP2C19 act: 1; Cav3 T inh: -1; CYP2C19 inh: 2

What do the screens show for `CCN1CCCC1CNC(=O)C1c2cc(OC)c(OC)cc2C(=O)N(C)C1c1cccnc1` (stereo not given)?
CYP2C9 act: 1; CYP2C9 inhib: -1; CYP2C19 act: 1.1; Cav3 T inh: -0.064; CYP2C19 inh: -9

What do the screens show for `COc1ccc(N2C(=O)CSC2c2ccc3c(c2)OCO3)cc1` (stereo not given)?
CYP2C9 act: 1.2; CYP2C9 inhib: -22; CYP2C19 act: 0.1; Cav3 T inh: 0.24; CYP2C19 inh: 89*

What do the screens show for `CC(C)c1nc(=S)c2ccccc2[nH]1`?
CYP2C9 act: 0.5; CYP2C9 inhib: 53*; CYP2C19 act: 0.4; Cav3 T inh: 0.016; CYP2C19 inh: 63*

Results for O=C(Cn1[nH]c(=O)c2ccccc2c1=O)OCC(=O)N1CCCc2ccccc21 ?
CYP2C9 act: 0.6; CYP2C9 inhib: 43; CYP2C19 act: 0.5; Cav3 T inh: 0.83; CYP2C19 inh: 51*

Results for CCOC(=O)N1CCN(S(=O)(=O)c2ccc3c(c2)SCC(=O)N3)CC1 ?
CYP2C9 act: 1.1; CYP2C9 inhib: -8; CYP2C19 act: 1; CYP2C19 inh: 3

Results for Cc1nc2ccccn2c1/C(O)=C1\C(=O)C(=O)N(CCN2CCOCC2)C1c1cccs1 (stereo not given) ?
CYP2C9 act: 0.9; CYP2C9 inhib: 11; CYP2C19 act: 1; Cav3 T inh: 0.0086; CYP2C19 inh: 1

How did O=[N+]([O-])c1ccc(N2CCCCCC2)c([N+](=O)[O-])c1 do in these assays?
CYP2C9 act: 1; CYP2C9 inhib: 0; CYP2C19 act: 0.7; Cav3 T inh: -4.7*; CYP2C19 inh: 27

What do the screens show for `O=C(NC(NC(=S)Nc1ccccc1C(=O)O)C(Cl)(Cl)Cl)c1cccc([N+](=O)[O-])c1` (stereo not given)?
CYP2C9 act: 0.3; CYP2C9 inhib: 71*; CYP2C19 act: 1; Cav3 T inh: -1.1; CYP2C19 inh: -5

Results for CNS(=O)(=O)c1cc(OC)ccc1OC ?
CYP2C9 act: 0.9; CYP2C9 inhib: 12; CYP2C19 act: 0.9; Cav3 T inh: -0.061; CYP2C19 inh: 8

How did COc1ccc(C2C(C#N)=C(N)Oc3n[nH]c(C)c32)cc1Cn1nc(C)c([N+](=O)[O-])c1C (stereo not given) do in these assays?
CYP2C9 act: 0.5; CYP2C9 inhib: 54*; CYP2C19 act: 0.4; Cav3 T inh: 1.3; CYP2C19 inh: 56*

Results for COc1cc2c3c(c1OC)C1(C=CC(=O)C=C1)CC3N(C(=O)c1ccccc1)CC2 (stereo not given) ?
CYP2C9 act: 0.1; CYP2C9 inhib: 86*; CYP2C19 act: 0.9; Cav3 T inh: 0.83; CYP2C19 inh: 14

How did O=C1CCCC2=C1C(c1cccs1)n1ncnc1N2 (stereo not given) do in these assays?
CYP2C9 act: 1.1; CYP2C9 inhib: -12; CYP2C19 act: 1.1; Cav3 T inh: 0.34; CYP2C19 inh: -8

Results for COc1oc(-c2ccccc2)nc1C(F)(F)F ?
CYP2C9 act: 1.1; CYP2C9 inhib: -12; CYP2C19 act: 1.1; Cav3 T inh: 0.0031; CYP2C19 inh: -12

Results for COC(=O)c1cc(NS(=O)(=O)c2ccc3c(c2)CCC(=O)N3)cc(C(=O)OC)c1 ?
CYP2C9 act: 0.4; CYP2C9 inhib: 57*; CYP2C19 act: 0.3; Cav3 T inh: 0.077; CYP2C19 inh: 68*

Results for Cc1nc2nc[nH]n2c(=O)c1NC(=O)CC12CC3CC(CC(C3)C1)C2 ?
CYP2C9 act: 1; CYP2C9 inhib: 4; CYP2C19 act: 1; Cav3 T inh: 1.1; CYP2C19 inh: -3

What do the screens show for `O=C(c1ccccc1)N1CCN(Cc2ccccc2)CC1`?
Cav3 T inh: -0.0077

What do the screens show for `Clc1ccc(Cl)c(OCc2cc(-c3ccccc3Cl)on2)c1`?
CYP2C9 act: 1.4; CYP2C9 inhib: -41; CYP2C19 act: 0.7; Cav3 T inh: -0.012; CYP2C19 inh: 28

What do the screens show for `COc1cccc(C2C(C#N)=C(N)Oc3cc(C)oc(=O)c32)c1OC` (stereo not given)?
CYP2C9 act: 0.3; CYP2C9 inhib: 74*; CYP2C19 act: 0.6; Cav3 T inh: 1.2; CYP2C19 inh: 44

What do the screens show for `O=C(c1ccccn1)N1CCN(c2ccc(C(F)(F)F)cn2)CC1`?
Cav3 T inh: 0.011
